The campaign covered roughly 65,000 compounds. About 100 (0.15%) were called active. The list comes from a sample in which actives are over-represented; it also holds similar structures and randomly drawn compounds. A number with no mark means an inactive call.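 Rule for the calls: active = inhibition above about 50% (limit read from the data); inconclusive = inhibition over screen mean plus 3 SD, below that limit; inactive = the rest.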

For this assay, the target named is Dual specificity protein phosphatase 1 (Homo sapiens) (UniProt P28562). In words: MKP-1 phosphatase inhibitors, primary screen, biochemical, in vitro (AID 374).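 Note: 0% = DMSO max control wells and 100% = wells with enzyme stopped by NaOH.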 Conditions: recombinant MKP-1, OMFP hydrolysis fluorescence; stronger effect = higher value;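 compounds tested at a single concentration somewhere between 10 and 100 µM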.
Dual specificity protein phosphatase 1 (Homo sapiens), sequence (P28562 whole entry, looked up): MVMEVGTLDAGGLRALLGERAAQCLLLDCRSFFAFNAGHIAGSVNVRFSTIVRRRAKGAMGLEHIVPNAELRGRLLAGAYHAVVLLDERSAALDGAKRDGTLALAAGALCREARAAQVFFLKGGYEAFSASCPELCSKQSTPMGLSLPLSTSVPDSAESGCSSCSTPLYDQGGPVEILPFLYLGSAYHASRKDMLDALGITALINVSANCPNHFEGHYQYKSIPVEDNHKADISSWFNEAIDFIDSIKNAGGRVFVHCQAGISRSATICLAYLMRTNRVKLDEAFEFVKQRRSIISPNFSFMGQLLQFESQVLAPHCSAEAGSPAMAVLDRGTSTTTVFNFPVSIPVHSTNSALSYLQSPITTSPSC
Take `Cn1cccc1C(=O)NC(=O)COC(=O)Cc1coc2ccc3ccccc3c12`: the inhibition is 31.4%.
For `CSC1=N/C(=C\C=C\c2cccs2)C(=O)S1`, the inhibition was -1.19%.
As to `O.O.O.O=S(=O)([O-])OC[C@H]1O[C@@H](O[C@]2(COS(=O)(=O)[O-])O[C@H](OS(=O)(=O)[O-])[C@@H](OS(=O)(=O)[O-])[C@@H]2OS(=O)(=O)[O-])[C@H](OS(=O)(=O)[O-])[C@@H](OS(=O)(=O)[O-])[C@@H]1OS(=O)(=O)[O-].[Al]`, the inhibition was 9.95%.
For `CCN1C(=O)CS/C1=N\c1nccs1` the value was 2.24%; for `COC(=O)C1C(=O)CC(C)(O)C(C(=O)OC)C1c1ccc2c(c1)OCO2` (stereo not drawn), 4.11%; for `COc1ccc(-c2nnc(SCC(=O)c3ccco3)n2-c2ccccc2)cc1`, 1.42%.
For `O=C(NCc1ccco1)c1cc(-c2cccnc2)nc2ccc(Cl)cc12` the value was 18.9%; for `Cc1nn(CC(=O)Nc2ccc3c(c2)nc(CN2CCCCC2)n3C)c(=O)c2ccccc12`, 21.5%; for `O=c1c2ccccc2nc(CSc2nnnn2-c2ccccc2)n1-c1ccccc1`, 11.8%.
Consider `Cc1oc2nc(SCC(=O)NCc3cccnc3)nc(N)c2c1C`, for which the inhibition was 32.5%.
For the molecule `Cc1ccnc(N2CCN(C(=O)CSc3nc4ccccc4nc3N3CCCCC3)CC2)c1`, the inhibition was 6.59%.
As to `Cc1cc(N2C(=O)c3ccc(C(=O)NCc4ccccc4)cc3C2=O)no1`, the inhibition is 6.5%.
Turning to `CCC(C(=O)Nc1ncccn1)(C(F)(F)F)C(F)(F)F`, the inhibition was -11.8%.
For `CCOC(=O)CN1C(=O)C(O)(CC(=O)c2ccccn2)c2ccccc21` (stereo not drawn) the value was -1.14%.
For the molecule `Cc1ccc(-n2nc3c(c2NC(=O)c2ccc4c(c2)OCO4)CSC3)c(C)c1`, the inhibition was 28.8%.
In the case of `Cc1ccc2c(NC(=O)C3CC3)cccc2n1`, the inhibition was 3.59%.
The figure for `COC(C)(C)[C@]12CC(O)(C(C)C)ON1[C@H]1CCCCC1N2O` (stereo partly drawn) is -23.5%.
For `CCOC(=O)C1CCN(C(=O)CSc2cc(=O)n(C)c3ccccc23)CC1` the value was 3.52%; for `COc1ccc(S(=O)(=O)N2CCCC(C(=O)Nc3ccc(NC(=O)c4ccccn4)cc3)C2)cc1` (stereo not drawn), 32.2%.
Turning to `O=C(CSc1nnc(-c2ccco2)n1-c1ccccc1)NCCc1ccccc1`, the inhibition was -9.86%.
Turning to `COc1ccc(OC)c2sc(NC(=O)C3COc4ccccc4O3)nc12` (stereo not drawn), the inhibition was 10.2%.
As for `O=C(CCC(=O)N1CCN(S(=O)(=O)c2ccccc2)CC1)NC1CCCc2ccccc21` (stereo not drawn), the inhibition is 28.7%.
On to `CCOC(=O)Cn1c(=O)oc2cc(S(=O)(=O)NCC3CCCO3)ccc21` (stereo not drawn), for which the inhibition was -10.8%.
On to `COC(=O)c1ccc(NC(=O)CSc2nnc(-c3ccncc3)n2C)cc1`, for which the inhibition is -30.5%.
Regarding `COc1ccc2c(CC(=O)Nc3nnc(C4CC4)s3)coc2c1`, the inhibition was 11.4%.
With `COC(=O)C1=C(C)NC2=C(C(=O)c3ccccc32)C1c1ccc(-c2ccc(C(=O)O)cc2)o1` (stereo not drawn), the inhibition is 56% (active).
For `COc1cccc(N2C(=O)C3CCCN3C2c2ccc(F)cc2)c1` (stereo not drawn) the value was 7.6%.
As to `Cc1nc2sc(C(c3ccco3)N3CCC4(CC3)OCCO4)c(O)n2n1` (stereo not drawn), the inhibition is 4.37%.
Turning to `O=C(CCS(=O)(=O)Cc1ccccc1F)NCCCN1CCCCC1`, the inhibition is 5.21%.
Regarding `CCc1ccc(NC(=O)CSc2nc3ccccc3c(=O)n2CCN2CCOCC2)cc1`, the inhibition was 52.5% (active).
`COc1ccc(OC)c(C(=O)c2coc3ccc(OC)cc23)c1`: the inhibition is 3.61%.
With `Cc1cc(C(=O)OCC(=O)NCc2ccco2)c(C)n1-c1ccccc1`, the inhibition is 8.87%.
For `CCOC(=O)N1CCN(CC(=O)c2c(C)[nH]c3ccccc23)CC1`, the inhibition is 1.62%.
In the case of `Cn1c(C(=O)NCCN2CCc3ccccc3C2)cc2c(=O)[nH]c3ccccc3c21`, the inhibition is 31%.
In the case of `CCc1ccccc1NC(=O)CSc1nnc([C@@H](NC(=O)OC(C)(C)C)C(C)CC)o1` (stereo partly drawn), the inhibition is 27.6%.
On to `CCOc1ccc(C(=O)NC2CCN(S(=O)(=O)CC)CC2)cc1`, for which the inhibition was -10.3%.
Take `CC(C)(C)n1nc2c(c1NC(=O)c1ccc(S(=O)(=O)N3CCCC3)cc1)CS(=O)C2` (stereo not drawn): the inhibition was 1.54%.
For `CCc1nc(C)cn1S(=O)(=O)c1cc(OC)c(C)cc1C` the value was -31.2%; for `Cn1c(SCC(=O)Nc2cccc(O)c2)nnc1-c1ccc(S(=O)(=O)N2CCOCC2)cc1`, -24.3%.
As for `CCC1CCCCN1CCCNC(=O)Cn1nc(-c2ccccc2)ccc1=O` (stereo not drawn), the inhibition is 0.39%.
For `Cc1nnc(SCC(=O)N2CCc3ccccc32)n1-c1ccccc1`, the inhibition is 17.3%.
With `NC(=O)CSc1oc(-c2cccs2)nc1S(=O)(=O)c1ccccc1`, the inhibition is 6.79%.
The figure for `CCCCn1c(SCC(=O)NCC2CCCO2)nc2ccc(N3CCOCC3)cc2c1=O` (stereo not drawn) is 20.6%; for `CC(CN1CCCCC1)OC(=O)c1ccccc1Cl` (stereo not drawn) it is -18.9%; for `CCSC(C)CC1C/C(=N/O)c2c(C)noc2C1` (stereo not drawn) it is 12.5%.
As to `CCCCOc1ccc(C(=O)NCc2ccco2)cc1`, the inhibition was -0.67%.
For `Fc1ccc(OCc2nn3c(Cn4nnc5ccccc54)nnc3s2)cc1` the value was 17.2%; for `CCOc1ccc(OCc2ccc(C(=O)Nc3cccc(C)n3)o2)cc1`, -1.14%; for `COCCCNC(=O)CSc1nc2ccc(N3CCOCC3)cc2c(=O)n1CCc1ccccc1`, 25.1%.
The figure for `CCn1c(Cc2ccccc2)nnc1SCc1nc2ccccc2c(=O)[nH]1` is 7.32%; for `COc1ccc(-n2c(SCC(=O)NCc3cccs3)nnc2-c2ccoc2C)cc1` it is -10%; for `COc1ccccc1C1/C(=C(/O)c2ccc(C)cc2)C(=O)C(=O)N1Cc1ccco1` (stereo not drawn) it is 22.9%.
Take `O=C(Cn1nnc2ccccc2c1=O)Nc1cc(C(F)(F)F)ccc1N1CCOCC1`: the inhibition is 36.2%.
For `O=C(Oc1cccnc1)c1cc2ccccc2oc1=O`, the inhibition was 10.3%.
Take `O=C(Nc1cnccn1)c1cccnc1`: the inhibition was 35.7%.
Consider `CCCNc1ncnc2sc(C)c(C)c12`, for which the inhibition was 6.02%.
For `CCOC(=O)N1CCN(C(=O)c2ccc(CN(c3ccc(C)c(C)c3)S(C)(=O)=O)cc2)CC1` the value was 6.83%; for `O=S(=O)(c1cccs1)N1CCc2ccccc2C1`, 1.16%.
For `CCOc1cccc(NC(=O)C2CCCN(S(=O)(=O)c3ccc(OC)cc3)C2)c1` (stereo not drawn) the value was -15.6%; for `CCN(CC(=O)Nc1ccc2c(c1)OCCO2)Cc1cc(=O)oc2cc(C)c(C)cc12`, 12.7%.
In the case of `CC1CCCCN1CC(=O)NCc1ccc2c(c1)OCO2` (stereo not drawn), the inhibition is 11.8%.
In the case of `N#Cc1nc(Cc2cccc3ccccc23)oc1NCc1ccc2c(c1)OCO2`, the inhibition was -0.11%.
The figure for `O=c1cc(CO)oc(CN2CCC(Cc3ccccc3)CC2)c1O` is 8.32%; for `COc1cccc(CN2C(=O)CCC2(C)C(=O)NC2CCCCCC2)c1` (stereo not drawn) it is 10.3%; for `Cn1c(SCC(=O)c2cccs2)nnc1-c1ccco1` it is 0.18%.
For `S=C1SCN(CCN2CCOCC2)CN1Cc1ccccc1` the value was 22.5%.
Turning to `COc1cccc(-n2c(Cc3cc(=O)[nH]c(=O)[nH]3)nnc2SCC(=O)Nc2ccccc2)c1`, the inhibition was 6.14%.
For `COC(=O)[C@H](CCSC)NC(=O)Nc1ccc(OC)cc1` the value was -29.3%; for `CNC(=O)Nc1cc(C(C)(C)C)no1`, -18.9%; for `O=C(NCC(F)(F)F)Nc1nnc(C(F)(F)F)s1`, -9.86%.
Regarding `COc1ccc(-n2ncc3c(N4CCc5ccccc54)ncnc32)cc1`, the inhibition was -0.04%.
For `CCOc1cc(/C=N/n2cnnc2)c(Br)cc1O` the value was -7.39%.
Turning to `Cn1c(SCc2c(F)cccc2Cl)nnc1-c1cnccn1`, the inhibition was 4.26%.
As for `CCOC(=O)C1=C(CC)Nc2ccccc2N=C1NC(=O)c1cccc(S(=O)(=O)N2CCCC2)c1`, the inhibition was 17.2%.
Consider `CCCCOC(=O)c1[nH]c(C)c(C(=O)OC)c1C`, for which the inhibition is -26.1%.
With `CSC1=NCCN1C(=O)c1ccc(S(=O)(=O)N2CCOCC2)cc1`, the inhibition is -8.44%.
The figure for `COc1ccc(C(=O)N(Cc2ccc(N(C)C)cc2)C2CCS(=O)(=O)C2)cc1` (stereo not drawn) is 0.01%; for `CC(=NC1CCN(Cc2ccccc2)CC1)c1c(O)[nH]c(=O)[nH]c1=O` it is -4.49%; for `CCOc1cc(-c2conc2N)cc(OCC)c1OCC` it is 0.9%.
With `COCCOC(=O)C1=C(C)NC(=O)NC1c1ccc(Cl)cc1` (stereo not drawn), the inhibition was 5.89%.
As for `Cn1cc(S(=O)(=O)N2CCC(Cc3ccccc3)CC2)c(=O)n(C)c1=O`, the inhibition was 13.6%.
The figure for `COCCOC(=O)C1=C(C)N=c2s/c(=C\c3cccs3)c(=O)n2C1c1cccs1` (stereo not drawn) is -3.72%; for `Cc1ccc2nc(NCCCNC(=O)c3cnccn3)c(C#N)cc2c1` it is 16.8%; for `C=CCn1c(COc2ccccc2F)nnc1SCC(=O)N1CC(=O)Nc2ccccc21` it is 2.2%.
As for `Cc1cc(C)c(NC(=O)CS(=O)CC(=O)Nc2cccnc2)c(C)c1` (stereo not drawn), the inhibition is -12.3%.
As to `Cc1ccc(C(=O)NCCNS(=O)(=O)c2ccccc2)cc1`, the inhibition was 9.54%.
On to `CC(CCc1ccccc1)NC(=O)c1ccc(Br)o1` (stereo not drawn), for which the inhibition was 9.59%.
Consider `CCOC(=O)N1CCN(C(=O)CN(c2ccc(C)c(C)c2)S(=O)(=O)c2ccccc2)CC1`, for which the inhibition was 12.6%.
Consider `COc1ccc(NC(=O)C2CCCN(S(=O)(=O)c3cccc4cccnc34)C2)cc1OC` (stereo not drawn), for which the inhibition was 6.18%.
The figure for `COCCCNC(=O)CCc1nc2cccnc2n1Cc1ccc(OC)cc1` is 2.57%.
As for `CCCc1nc(-c2ccccc2O)n(-c2ccccc2)n1`, the inhibition was -14.3%.
For the molecule `CCC(=O)Nc1ccccc1N1CCN(S(C)(=O)=O)CC1`, the inhibition was 6.41%.
The figure for `COc1ccccc1Oc1ccc(S(=O)(=O)Nc2cccnc2)cc1` is -6.18%.
As to `CC/C(=N\O)C(C)(C)/[N+]([O-])=C/c1ccc(Br)cc1`, the inhibition is 4.53%.
For `CC1(C)CC(=O)C=C(NCCCN2CCCC2=O)C1` the value was -21.7%.
The figure for `CCN(CC(=O)NC(C)C)C(=O)CCNC(=O)c1ccc(Cl)cc1` is 24.3%; for `COc1ccc(F)cc1S(=O)(=O)Nc1ccc2c(c1)OCO2` it is 12.4%; for `C=CCn1c(=O)c2ccccc2n2c(SCC(=O)N3CCCc4ccccc43)nnc12` it is 12.1%.
With `CCCc1[nH]nc2c1C(c1c(C)nn(-c3ccccc3)c1Cl)C(C#N)=C(N)O2` (stereo not drawn), the inhibition is -4.58%.
For the molecule `CCO/C([O-])=N/c1c[n+](N2CCOCC2)no1`, the inhibition was -14.5%.
The figure for `O=C(Oc1ccc2c(c1)CCC2)N1CCOCC1` is -9.77%.
On to `O=C(Cn1nnc(-c2ccc(CN3CCOCC3)cc2)n1)NC1CCCCC1`, for which the inhibition is -10.1%.
With `Cc1cccc(C)c1NC(=O)N1CC=C(n2c(=O)[nH]c3ccccc32)CC1`, the inhibition is -1.96%.
Regarding `Cn1c(CNC(=O)C(C)(C)C)nc2ccccc21`, the inhibition was 4.69%.
For `CN1C(=O)c2ccc(NC(=O)C3CCCCC3)cc2C1=O` the value was 16.2%; for `C[C@H](NC(=O)OC(C)(C)C)c1nnc(SCC(=O)Nc2ccc(Br)cc2)o1`, 13%.
As for `CC(=O)N(CN1C(=O)C2CC=CCC2C1=O)c1cccc(Cl)c1` (stereo not drawn), the inhibition is 4.23%.
For `Nc1ncc(-c2cc3ccccc3oc2=O)s1` the value was -7.46%; for `COC(=O)C1=C(C)NC(=O)NC1/C=C/c1ccccc1` (stereo not drawn), -8.21%; for `Cc1ccc(Nc2nc(CSc3nnnn3-c3ccccc3)cc(=O)[nH]2)cc1`, 53.9% (active).
Turning to `Cc1ccc(-c2noc(CCC(=O)Nc3ccccc3N3CCN(C)CC3)n2)cc1`, the inhibition is -3.7%.
With `COc1ccc(S(=O)(=O)N2CCCC2)c(C)c1C`, the inhibition was 2.42%.
As to `Cc1cc(C)c2c(c1)cc(C)c1nnc(SCC(=O)Nc3cc(C)on3)n12`, the inhibition is 8.08%.

(Values after PubChem BioAssay AID374 (University of Pittsburgh Molecular Library Screening Center, 2006).)
